This is part of a sample that, as a whole, favours compounds with a hit. Of some 83,000 tested, about 20% had one in any assay.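 The test compound was applied at a single concentration to cells in 96-well plates for 48 hours, and percent growth was recorded.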 The source made the active and inactive calls. Rule for the calls: active = growth percent below 10; inactive = the rest.

The test system of the assay is HS 578T breast. As to the kind of experiment: NCI-60 one-dose screen, 48 h (100 = growth as untreated, 0 = no growth, -100 = all killed). As to conditions: 10 µM unless noted.
Take `Nc1cc2ccccc2c(O)c1O`: the growth is 81.7% (inactive).
In the case of `CC(=O)Nc1ccc(O)c(C)c1` it was 107% (inactive).
To `O=C(CCl)Nc1ccccc1SCc1cc(Cl)cc2c1OCOC2` belongs 102% (inactive).
In the case of `C/C(O)=C(/C=N\C(=S)Nc1ccc(S(=O)(=O)Nc2nccs2)cc1)C(=O)Nc1ccccc1C`, the growth was 84.1% (inactive).
In the case of `CC(C)c1ccc(C(=O)OCCCl)cc1` it was 94.7% (inactive); in that of `O=C(NCc1ccccc1)c1cccc([N+](=O)[O-])c1`, 91.2% (inactive).
To `C1CCc2onc(-c3noc4c3CCCCC4)c2CC1` belongs 115% (inactive).
In the case of `COc1ccc(Nc2cc(Cl)ccc2C(=O)O)cn1` it was 95.8% (inactive); in that of `CCCCOC(=O)c1ccccc1O`, 103% (inactive).
For the compound `C=CCN1CCCC1=O`, the growth was 109% (inactive).
In the case of `CCN(CC)CCN1CNC(=S)NC1` it was 105% (inactive).
As for `COC1OC(C(COC(C)=O)OC(C)=O)C(OC(C)=O)C(OC(C)=O)C1OC(C)=O` (configuration not stated), the growth was 129% (inactive).
In the case of `Nc1ccc(F)cc1F` it was 108% (inactive); in that of `COc1cc(CC#N)c([N+](=O)[O-])cc1OC`, 117% (inactive); in that of `CC(C)N(C(=O)c1ccccc1)C(C)C`, 108% (inactive).
In the case of `CCC(C)C1CCC(O)CC1` (configuration not stated) it was 104% (inactive).
`Cc1ccc(NC(=S)N2CCOCC2)cc1C`: the growth was 94.7% (inactive).
`O=C1NC(=O)/C(=C\c2ccncc2)N1`: the growth was 95% (inactive).
To `CC(C)(CC(=O)O)CC(=O)O` belongs 111% (inactive); to `ClCC(Cl)[C@@H]1CC2C=CC1C2` (some centres not stated), 108% (inactive).
With `CC(=O)NCNC(C)=O`, the growth is 111% (inactive).
`CCOC(=O)/C(C)=C\c1ccc(OC)c(OC)c1`: the growth was 108% (inactive).

The values are drawn from PubChem BioAssay (NCI).
